# Data published in PubChem BioAssay AID504333 (National Center for Advancing Translational Sciences (NCATS), 2011).
# Out of some 360,000 compounds screened, about 16,000 (4.4%) were called active. Entries that show only a call come without a potency. About 9% were inconclusive and are not listed. The call rests on the fitted dose curve; in most records, active means well fitted inhibition curve with a large enough effect; inconclusive means small, poorly fitted or top-dose-only effect; inactive means no such curve, though single readings can be large or run the other way. For the sample, actives were picked, then their nearest neighbours and some compounds at random.
# Biological target: Bromodomain adjacent to zinc finger domain protein 2B (Homo sapiens) (UniProt Q9UIF8)
# Sequence (Q9UIF8 whole entry, looked up, the tested form may be a part): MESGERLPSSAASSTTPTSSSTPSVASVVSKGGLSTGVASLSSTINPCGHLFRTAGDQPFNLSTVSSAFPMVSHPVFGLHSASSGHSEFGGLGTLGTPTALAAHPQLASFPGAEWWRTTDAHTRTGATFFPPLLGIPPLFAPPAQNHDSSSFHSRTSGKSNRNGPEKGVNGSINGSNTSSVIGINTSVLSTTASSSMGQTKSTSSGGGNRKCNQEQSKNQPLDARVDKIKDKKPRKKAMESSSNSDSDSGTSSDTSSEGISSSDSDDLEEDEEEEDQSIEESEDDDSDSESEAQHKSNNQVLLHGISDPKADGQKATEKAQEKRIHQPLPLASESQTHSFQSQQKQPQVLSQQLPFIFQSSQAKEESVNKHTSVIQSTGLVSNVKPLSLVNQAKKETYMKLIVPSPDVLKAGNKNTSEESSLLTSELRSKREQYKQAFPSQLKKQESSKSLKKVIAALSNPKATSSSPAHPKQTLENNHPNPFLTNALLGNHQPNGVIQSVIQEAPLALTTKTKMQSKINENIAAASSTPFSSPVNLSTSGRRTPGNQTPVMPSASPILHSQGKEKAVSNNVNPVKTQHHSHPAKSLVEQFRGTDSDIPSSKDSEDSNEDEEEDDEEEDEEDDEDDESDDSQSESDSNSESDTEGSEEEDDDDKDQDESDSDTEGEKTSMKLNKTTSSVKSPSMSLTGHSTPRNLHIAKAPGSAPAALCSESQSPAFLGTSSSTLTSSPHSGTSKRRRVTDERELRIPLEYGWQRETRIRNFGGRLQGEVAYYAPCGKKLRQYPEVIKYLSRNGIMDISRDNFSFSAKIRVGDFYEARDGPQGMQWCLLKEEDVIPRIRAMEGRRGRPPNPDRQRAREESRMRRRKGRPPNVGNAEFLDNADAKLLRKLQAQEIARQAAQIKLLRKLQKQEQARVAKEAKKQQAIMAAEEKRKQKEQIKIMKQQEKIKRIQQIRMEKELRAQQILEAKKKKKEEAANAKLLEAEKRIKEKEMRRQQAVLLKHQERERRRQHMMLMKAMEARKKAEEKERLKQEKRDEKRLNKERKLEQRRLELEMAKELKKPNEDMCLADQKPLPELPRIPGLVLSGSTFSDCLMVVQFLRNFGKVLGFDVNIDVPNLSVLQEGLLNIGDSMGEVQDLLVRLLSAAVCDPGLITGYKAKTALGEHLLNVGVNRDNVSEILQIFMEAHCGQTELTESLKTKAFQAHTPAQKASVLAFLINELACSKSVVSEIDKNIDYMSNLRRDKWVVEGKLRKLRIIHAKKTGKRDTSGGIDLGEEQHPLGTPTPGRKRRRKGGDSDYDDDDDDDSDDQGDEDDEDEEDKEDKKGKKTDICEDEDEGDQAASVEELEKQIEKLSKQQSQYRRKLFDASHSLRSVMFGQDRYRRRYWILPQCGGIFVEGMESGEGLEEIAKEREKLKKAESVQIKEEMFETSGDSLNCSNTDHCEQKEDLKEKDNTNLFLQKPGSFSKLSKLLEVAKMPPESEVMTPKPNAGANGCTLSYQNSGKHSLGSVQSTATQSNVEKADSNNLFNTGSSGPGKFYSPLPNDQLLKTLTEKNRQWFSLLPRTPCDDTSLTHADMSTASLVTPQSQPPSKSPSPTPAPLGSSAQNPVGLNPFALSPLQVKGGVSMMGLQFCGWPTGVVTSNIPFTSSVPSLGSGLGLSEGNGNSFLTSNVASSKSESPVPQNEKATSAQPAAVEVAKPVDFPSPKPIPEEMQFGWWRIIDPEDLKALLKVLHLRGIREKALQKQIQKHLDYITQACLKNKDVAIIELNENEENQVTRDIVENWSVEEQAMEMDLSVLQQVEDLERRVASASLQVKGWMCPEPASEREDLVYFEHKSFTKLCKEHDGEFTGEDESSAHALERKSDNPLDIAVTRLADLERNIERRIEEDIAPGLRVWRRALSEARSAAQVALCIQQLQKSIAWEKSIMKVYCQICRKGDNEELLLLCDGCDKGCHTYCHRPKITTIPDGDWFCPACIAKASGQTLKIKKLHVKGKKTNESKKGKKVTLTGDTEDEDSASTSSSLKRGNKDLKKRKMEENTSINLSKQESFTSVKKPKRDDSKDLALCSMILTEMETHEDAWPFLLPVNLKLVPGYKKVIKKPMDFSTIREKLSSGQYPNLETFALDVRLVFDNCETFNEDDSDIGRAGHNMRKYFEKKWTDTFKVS
# Assay: qHTS Assay for Inhibitors of BAZ2B; further: nearly all actives have a fitted effect of over 60% in size
# Conditions: AlphaScreen BAZ2B-H3K14Ac peptide displacement; series mostly up to 114 µM
# How it was run: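 Inhibition is scored as reduced AlphaScreen emission. The BAZ2B/b-H3(5-23)K14Ac complex (50 nM each) in PBS pH 7.4, 0.01% Tween-20 meets compound (up to 110 uM) for 30 min at RT before bead addition.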
# Potency means the concentration at half of the fitted maximal effect.
row,SMILES,Potency
1,CCOC(=O)C1C(c2ccc(Cl)cc2)NC(=S)NC1(O)C(F)(F)F (stereo not given),inactive
2,CCOC(=O)C(Cc1ccc(N)cc1)N1C(=O)c2ccccc2C1=O (stereo not given),inactive
3,Cc1c(CCC(=O)N[C@@H](CC(C)C)C(=O)O)c(=O)oc2c(C)c3oc4c(c3cc12)CCCC4,inactive
4,O=C(Nc1nnc(C2CC(=O)N(c3ccc(Cl)cc3)C2)s1)c1ccco1 (stereo not given),inactive
5,COc1ccccc1CNC(=O)NCc1noc2ccc(C)cc12,inactive
6,Cc1ccccc1C(=O)Nc1ccc(N2CCCCCC2)cc1,31.6 µM (active)
7,O=[N+]([O-])C(=c1ccc2c(c1)N1C3=C(CCCC3)CC3CCCCC31N=2)[N+](=O)[O-] (stereo not given),44.7 µM (active)
8,C/C(=N\NC(=S)Nc1ccc(C)cc1)c1cc2ccccc2o1,56.2 µM (active)
9,O=C(CCS(=O)(=O)c1ccc2c(c1)NC(=O)CO2)Nc1cccc(C(F)(F)F)c1,inactive
10,CCOc1ccc(CNC(=O)c2ccc3nc(CC)c(CC)nc3c2)cc1OC,inactive
11,CCOc1ccc(Nc2c(S(=O)(=O)c3ccccc3)cnc3ccccc23)cc1,inactive
12,CC(C)(C)OC(=O)N1CCC(c2c(C(=O)N3CCN(c4cccc(Cl)c4)CC3)cnn2-c2cccc(Cl)c2)CC1,inactive
13,COc1ccc(CC(=O)NCCc2sc3nc(-c4ccc(OC)cc4)nn3c2C)cc1,inactive
14,Cc1cc(NC(=O)CSc2nc3cc(Cl)ccc3c(=O)n2Cc2ccco2)no1,inactive
15,Cc1ccc(CCNC(=O)c2ccc(CS(=O)(=O)Cc3cccc(C)c3)o2)cc1,inactive
16,CCN(CCCNC(=O)c1cc2cc3cc(OC)ccc3nc2s1)c1ccccc1,inactive
17,Fc1ccc(-n2ncc3c(Nc4ccc(Oc5ccccc5)cc4)ncnc32)cc1,inactive
18,Cc1ccc(S(=O)(=O)N2[C@@H](c3ccccc3F)C(C(=O)O)=CC[C@H]2c2ccc(Cl)cc2)cc1,inactive
19,Cn1c(=O)c(C(=O)O)nn(-c2ccccc2)c1=O,inactive
20,O=C(c1cccs1)N(C(=O)c1cccs1)c1ccccn1,inactive
21,CCn1c2ccccc2c2nnc(SCC(=O)O)nc21,inactive
22,Cc1ccc(N(C)C(=O)C2CCN(S(=O)(=O)c3ccc4c(c3)CCCN4C(=O)C3CCC3)CC2)cc1,inactive

row,SMILES,Potency
1,CC1CN(C(=O)N2CCC(C(=O)NCc3ccco3)CC2)c2cc(Cl)ccc2O1 (stereo not given),inactive
2,Cc1ccc(-n2nc3c(=O)n(C(C)C(=O)NCc4ccc5c(c4)OCO5)nc(C)c3c2C)cc1 (stereo not given),79.4 µM (active)
3,COc1ccc(N2CCN(Cc3ccc(Br)s3)CC2)cc1,17.8 µM (active)
4,CCS(=O)(=O)c1nc(S(=O)(=O)c2ccc(C)cc2)c(NCc2ccc(Cl)cc2)s1,inactive
5,Cc1ccc(Nc2c(-c3ccc(Cl)cc3)nc3sccn23)c(C)c1,28.2 µM (active)
6,O=C1CC(c2ccc(F)cc2F)c2cc3c(cc2N1)OCO3 (stereo not given),inactive
7,Cc1nn(-c2ccccc2)c(-n2cccc2)c1C(=O)O,inactive
8,COc1ccccc1CN1CCC(CNC(=O)c2cnn(-c3cccc(Cl)c3)c2C2CCN(C(=O)OC(C)(C)C)CC2)CC1,inactive
9,COc1ccc(CNC(=O)c2cc3c(=O)[nH]c4ccc(C)cc4c3s2)c(OC)c1,inactive
10,Cc1ccc(CSCC(=O)N(C)CC(=O)Nc2ccc(C)cc2)cc1,inactive
11,COc1cccc(OCC(O)CN2CCN(CCO)CC2)c1 (stereo not given),inactive
12,O=C(N/N=C/c1ccc(Br)o1)c1cncc(Br)c1,inactive
13,Cc1cc(/C=C2\SC(=O)N(C)C2=O)c(C)n1-c1cccc(C(=O)O)c1,79.4 µM (active)
14,Cc1cc(-c2csc(N)n2)c(C)n1-c1ccccc1,44.7 µM (active)
15,CCc1ccc(C(=O)NN=C2CCCCCC2)s1,inactive
16,CCOc1ccccc1CNC(=O)c1cnc2c(-c3ccc(OCC)c(OCC)c3)c(C)nn2c1C,inactive
17,COc1cc(Cl)c(NC(=O)CC(C)S(=O)(=O)c2cc3c(cc2C)NC(=O)CO3)c(OC)c1 (stereo not given),inactive
18,Cc1cc([N+](=O)[O-])ccc1NC1CCCC1,inactive
19,COc1ccc(OC)c(-c2noc(N3CCN(c4cc(Cl)ccc4C)CC3)n2)c1,inactive
20,CCOc1c(Br)cc(/C=C2\C(=O)N(CCC#N)N=C2C)cc1OC,inactive
21,Cc1cc(/C=C2/NC(=O)NC2=O)c(C)n1-c1cccnc1,inactive
22,COC(=O)Cc1ccc(NC(=S)NCc2ccco2)cc1,inactive

row,SMILES,Potency
1,CCOc1ccccc1NC(=O)Cn1nnc(C(=O)NCc2cccs2)c1N,inactive
2,COc1ccc(/C=C/C(=O)N2CCCC2)cc1OC,inactive
3,COc1ccc(/C=C/C(=O)c2cc(Br)ccc(=O)c2O)cc1,44.7 µM (active)
4,CCCCc1nn2c(=O)cc(COC(=O)c3ccc(NC(=O)c4ccccc4C)cc3)nc2s1,inactive
5,CC(=O)N1CCN(CC(=O)Nc2ccc(SC(F)F)cc2)CC1,inactive
6,CCCCn1cc(S(=O)(=O)c2ccc(OCC)cc2)c(=O)c2cc(OC)c(OC)cc21,inactive
7,Cc1ccc(Nc2nc(Cl)c(C=O)s2)cc1,inactive
8,O=C(CSc1n[nH]c(-c2ccccc2)n1)N1CCCCC1,inactive
9,CCN(CC)c1ccc(NC(=O)CN2C(=O)NC3(CCc4ccccc43)C2=O)cc1 (stereo not given),inactive
10,O=c1[nH]c2cc(Br)ccc2n2cccc12,inactive
11,CCOC(=O)c1ccc(NC(=O)c2c(NCc3cccc(OC)c3)sc3c2CCC3)cc1,inactive
12,O=C(Cc1ccccc1)NC(=S)Nc1ccc(N2CCCCC2)cc1,12.6 µM (active)
13,CCN(CCCNC(=O)c1ccc2c(c1)NC(=O)CN2C)c1cccc(C)c1,50.1 µM (active)
14,CNCC(O)CN1CCN(c2ccccc2OC)CC1 (stereo not given),inactive
15,COc1ccc(CNC(=O)CCc2c(C)nn(-c3ccc(N4CCCC4)nn3)c2C)cc1,79.4 µM (active)
16,O=C(CCn1ccc([N+](=O)[O-])n1)Nc1nccs1,inactive
17,CC1CC(C)(C)NC(=S)N1CCC(=O)N1CCN(Cc2ccccc2)CC1 (stereo not given),inactive
18,Cc1cccc(C(=O)Nc2ccc(S(=O)(=O)N3CCCCC3c3cccnc3)cc2)c1 (stereo not given),inactive
19,CCCn1c(=N)n(CC(O)COc2ccccc2OC)c2ccccc21 (stereo not given),inactive
20,O=C(NCCc1ccc(Cl)cc1)c1cccc(N2CCCC2=O)c1,inactive
21,COc1ccc(-c2nc3scc(CCNS(=O)(=O)c4cc(F)ccc4OC)n3n2)cc1OC,inactive
